Counter-ions that a name gives are not always drawn. In all, about 1,800 compounds went through this assay and about 50 (3%) showed activity. This is one part of a sample in which actives are shown more often than they occur. A number with no mark means an inactive call.
What follows are compounds tested on mouse p16Ink4a+/- lung fibroblasts (INKBRITE, bleomycin-injured) (assay: percentage of GFP+ (p16Ink4a+) fibroblasts among all cells in well; higher = less depletion of p16Ink4a+ cells, active = 20 or less). Conditions: 1 µM; 3 days.

Structure (SMILES) | percentage of GFP+
Cc1nn(-c2ccccc2)c(C)c1/C=N/N1CCN(Cc2ccccc2)CC1 | 48.6%
OCCn1cc(-c2cnc3nnn(Cc4ccc5ncccc5c4)c3n2)cn1 | 41.7%
CCC(CC)CC1(C(=O)Nc2ccccc2SC(=O)C(C)C)CCCCC1 [Dalcetrapib] | 37.6%
C=CCc1cc(OC)c(O)c(C(=O)NCCO)c1 [Alibendol] | 42.5%
O=S(=O)(c1cccc2cnccc12)N1CCCNCC1 [Fasudil Hydrochloride] | 48.7%
COc1ccc(CNc2nc(N3CCC[C@H]3CO)ncc2C(=O)NCc2ncccn2)cc1Cl [Avanafil] | 46.5%
O=c1c(-c2ccc(O)cc2)coc2cc(O)cc(O)c12 [Genistein] | 47.5%
Cc1c(-c2ccc(O)cc2)n(Cc2ccc(OCCN3CCCCCC3)cc2)c2ccc(O)cc12 [Bazedoxifene] | 47.1%
Cc1ccc(C(=O)Nc2ccc(CN3CCN(C)CC3)c(C(F)(F)F)c2)cc1C#Cc1cnc2[nH]ncc2c1 [Olverembatinib] | 17.2% (active)
Cn1c(N2CCCCS2(=O)=O)nc(C(=O)NCc2ccc(F)cc2)c(O)c1=O | 26.4%
COc1cc(/C=C/C(=O)/C=C(O)/C=C/c2ccc(O)c(OC)c2)ccc1O | 38.1%
CC(C)C1CCC(C(=O)N[C@H](Cc2ccccc2)C(=O)O)CC1 (stereo partly drawn) [Nateglinide] | 46.5%
COC1=C2C[C@@H](C)C[C@H](OC)[C@H](O)[C@@H](C)/C=C(\C)[C@H](OC(N)=O)[C@@H](OC)/C=C/C=C(\C)C(=O)/N=C(/C=C1O)C2=O [Geldanamycin] | 13.5% (active)
C=CC/N=C1\C(=O)C=C2NC(=O)/C(C)=C/C=C\[C@H](OC)[C@@H](OC(N)=O)/C(C)=C/[C@H](C)[C@@H](O)[C@@H](OC)C[C@H](C)CC1=C2O [Tanespimycin] | 11.8% (active)
COC(=O)[C@]12CCC(C)(C)C[C@@H]1[C@@H]1C(=O)C=C3[C@]4(C)C=C(C#N)C(=O)C(C)(C)[C@@H]4CC[C@@]3(C)[C@]1(C)CC2 [Bardoxolone Methyl] | 5.23% (active)
C=CC(=O)Nc1cccc(Sc2nc(Nc3ccc(N4CCN(C)CC4)cc3)ncc2Cl)c1 | 46.3%
CC(=O)Oc1cc2c(s1)CCN(C(C(=O)C1CC1)c1ccccc1F)C2 (stereo not drawn) [Prasugrel] | 49.3%
C=CCNC(N)=S [Allylthiourea] | 35%

From the supplement of paper PMC11060735
